In ChEMBL document CHEMBL3988442, “University of Dundee, Small-Polar-MMV Screening Library” (2021) one finds Percent Effect data, which are given here for nine compounds.

Common to all, as to set-up: scale not given: direction of the effect not stated beside the values
Assay [1] deals with Protein translocase subunit SecA (Escherichia coli (strain K12)) (UniProt P10408). The assay is described as follows: Assay to Identify E. coli SecA ATPase Inhibitors. The assay is classed as functional. Conditions: 30 µM.
Sequence of Protein translocase subunit SecA (Escherichia coli (strain K12)) (P10408 whole entry): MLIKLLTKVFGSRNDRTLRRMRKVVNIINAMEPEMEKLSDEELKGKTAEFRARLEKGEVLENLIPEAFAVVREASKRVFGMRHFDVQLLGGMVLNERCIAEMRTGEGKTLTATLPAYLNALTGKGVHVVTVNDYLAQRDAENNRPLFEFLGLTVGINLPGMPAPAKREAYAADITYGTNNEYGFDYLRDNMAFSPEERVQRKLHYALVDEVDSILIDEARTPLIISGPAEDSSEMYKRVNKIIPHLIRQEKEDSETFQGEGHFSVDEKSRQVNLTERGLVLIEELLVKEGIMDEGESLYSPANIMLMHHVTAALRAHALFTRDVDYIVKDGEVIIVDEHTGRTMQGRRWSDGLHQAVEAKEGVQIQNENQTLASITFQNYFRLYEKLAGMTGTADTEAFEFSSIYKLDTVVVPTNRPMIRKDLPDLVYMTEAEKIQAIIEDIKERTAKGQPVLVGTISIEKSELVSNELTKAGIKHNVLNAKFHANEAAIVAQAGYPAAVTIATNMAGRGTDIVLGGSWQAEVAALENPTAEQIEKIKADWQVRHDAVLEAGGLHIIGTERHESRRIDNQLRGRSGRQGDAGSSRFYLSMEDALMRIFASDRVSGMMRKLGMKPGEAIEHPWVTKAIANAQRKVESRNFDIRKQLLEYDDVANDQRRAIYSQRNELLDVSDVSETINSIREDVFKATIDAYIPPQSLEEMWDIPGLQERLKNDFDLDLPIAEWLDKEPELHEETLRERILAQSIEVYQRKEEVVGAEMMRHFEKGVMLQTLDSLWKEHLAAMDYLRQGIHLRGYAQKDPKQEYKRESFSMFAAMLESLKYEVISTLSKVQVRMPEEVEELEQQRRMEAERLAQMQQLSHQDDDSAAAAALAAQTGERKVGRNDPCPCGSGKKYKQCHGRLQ
For assay [2], the target named is T1, Ubiquitin-activating enzyme e1, putative (Leishmania donovani (strain BPK282A1)) (UniProt E9BSI1).
T1 sequence (whole entry): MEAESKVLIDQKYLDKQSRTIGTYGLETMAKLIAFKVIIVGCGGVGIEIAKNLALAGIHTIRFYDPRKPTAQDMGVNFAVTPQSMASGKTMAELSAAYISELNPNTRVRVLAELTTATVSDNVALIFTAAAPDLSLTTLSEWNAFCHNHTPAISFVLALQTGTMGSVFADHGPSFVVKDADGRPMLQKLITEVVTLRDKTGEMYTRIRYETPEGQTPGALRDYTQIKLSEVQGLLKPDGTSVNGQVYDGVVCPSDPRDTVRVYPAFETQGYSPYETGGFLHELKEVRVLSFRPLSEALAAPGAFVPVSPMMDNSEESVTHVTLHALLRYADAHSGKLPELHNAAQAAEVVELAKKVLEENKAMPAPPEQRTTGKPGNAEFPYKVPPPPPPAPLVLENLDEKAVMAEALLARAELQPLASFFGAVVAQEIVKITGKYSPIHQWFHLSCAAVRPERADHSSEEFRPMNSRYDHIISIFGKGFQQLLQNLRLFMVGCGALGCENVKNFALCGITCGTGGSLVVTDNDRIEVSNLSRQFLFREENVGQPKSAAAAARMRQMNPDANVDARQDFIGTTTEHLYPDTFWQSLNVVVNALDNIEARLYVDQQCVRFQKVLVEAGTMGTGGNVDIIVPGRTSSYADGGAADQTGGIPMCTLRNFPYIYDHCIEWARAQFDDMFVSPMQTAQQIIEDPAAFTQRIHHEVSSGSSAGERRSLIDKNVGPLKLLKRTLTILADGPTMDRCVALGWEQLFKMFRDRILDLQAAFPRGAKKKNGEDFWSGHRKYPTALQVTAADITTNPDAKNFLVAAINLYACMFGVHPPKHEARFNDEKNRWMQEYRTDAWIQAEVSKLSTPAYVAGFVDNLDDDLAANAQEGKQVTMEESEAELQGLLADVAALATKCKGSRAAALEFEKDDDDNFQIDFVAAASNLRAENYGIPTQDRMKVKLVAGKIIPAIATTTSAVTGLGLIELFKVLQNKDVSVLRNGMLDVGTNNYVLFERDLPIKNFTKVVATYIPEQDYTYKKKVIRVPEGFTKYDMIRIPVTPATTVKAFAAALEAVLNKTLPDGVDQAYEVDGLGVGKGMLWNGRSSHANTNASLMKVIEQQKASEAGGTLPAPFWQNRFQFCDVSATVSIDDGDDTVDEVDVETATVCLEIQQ
Kind of assay: Leishmania donovani Ubiquitin Activating Enzyme (LdE1). The format is functional. Conditions: 30 µM.

For assay [3], the target named is AMP-activated protein kinase, AMPK (Homo sapiens) (UniProt P54646+O43741+P54619+Q9UGJ0+Q9Y478+Q13131+Q9UGI9). The assay is described as follows: AMP-dependent Kinase enzyme assay. An in vitro enzyme assay that detects ADP turnover that is directly proportional to AMPK activity. This uses naive AMPK that is activated during the assay with MK-8722. The format is functional. The settings on record: 30 µM.

In assay [4] the target is Sialic acid-binding Ig-like lectin 9 (Homo sapiens) (UniProt Q9Y336). The assay is described as follows: Hs-Siglec9 ALPHAscreen SOP 20170721. Conditions: 10 µM. A general note: In Alpha technology, singlet oxygen from a donor bead excites a nearby acceptor bead.
Sequence of Sialic acid-binding Ig-like lectin 9 (Homo sapiens) (Q9Y336 whole entry): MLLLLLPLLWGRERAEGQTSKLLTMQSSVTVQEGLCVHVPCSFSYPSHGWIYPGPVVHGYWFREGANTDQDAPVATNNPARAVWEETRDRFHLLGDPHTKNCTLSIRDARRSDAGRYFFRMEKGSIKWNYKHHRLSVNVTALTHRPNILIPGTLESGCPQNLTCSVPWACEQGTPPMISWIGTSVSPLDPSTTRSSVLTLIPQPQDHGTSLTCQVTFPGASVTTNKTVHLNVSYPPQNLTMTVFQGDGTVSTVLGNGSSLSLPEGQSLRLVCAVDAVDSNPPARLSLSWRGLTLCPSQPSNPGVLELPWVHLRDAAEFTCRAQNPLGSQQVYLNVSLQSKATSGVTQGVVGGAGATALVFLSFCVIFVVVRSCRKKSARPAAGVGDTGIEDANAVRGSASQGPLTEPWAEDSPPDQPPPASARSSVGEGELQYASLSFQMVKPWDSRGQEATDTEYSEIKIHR
In the next assay the test system is Trypanosoma cruzi. The assay is described as follows: Trypanosoma cruzi phosphomannomutase and mannose-1-phosphate guanylyltransferase assay. The assay is classed as functional. Conditions: 10 µM.
The target in assay [5] is T2, Arginase-2, mitochondrial (Homo sapiens) (UniProt P78540).
T2 sequence (whole entry): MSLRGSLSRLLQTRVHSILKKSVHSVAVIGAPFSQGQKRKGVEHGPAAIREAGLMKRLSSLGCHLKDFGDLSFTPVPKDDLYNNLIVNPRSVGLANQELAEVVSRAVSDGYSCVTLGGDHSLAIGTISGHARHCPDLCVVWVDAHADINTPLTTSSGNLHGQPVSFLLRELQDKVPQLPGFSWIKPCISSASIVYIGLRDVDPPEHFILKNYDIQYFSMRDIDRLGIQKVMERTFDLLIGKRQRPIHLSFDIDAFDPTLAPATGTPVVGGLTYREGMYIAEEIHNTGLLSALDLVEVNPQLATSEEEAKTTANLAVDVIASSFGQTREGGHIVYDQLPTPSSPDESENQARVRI
Kind of assay: in vitro enzyme assay to detect the production of urea directly proportional to the activity of Arginase II. Also: in the data most compounds retested in dose-response had high values. The assay is classed as functional. Conditions: 33.3 µM.

Assay [6] deals with T3, Proteasome subunit beta (Trypanosoma cruzi) (UniProt O96673).
T3 sequence (whole entry): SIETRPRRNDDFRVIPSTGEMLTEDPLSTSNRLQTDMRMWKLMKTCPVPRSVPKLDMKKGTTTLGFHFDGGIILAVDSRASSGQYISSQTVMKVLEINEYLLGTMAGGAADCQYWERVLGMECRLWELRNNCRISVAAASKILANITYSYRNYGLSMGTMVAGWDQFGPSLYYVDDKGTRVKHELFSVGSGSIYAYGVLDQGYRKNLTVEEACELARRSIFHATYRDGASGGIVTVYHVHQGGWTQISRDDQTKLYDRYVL
Kind of assay: Trypanosoma cruzi proteasome chymotrypsin-like activity (TcProtChymo) assay. Also: in the data most compounds retested in dose-response had high values. The format is functional. Conditions: 9.37 µM.

Another assay is filed under the species Homo sapiens. The assay is described as follows: To identify inhibition of the IFN signalling (Jak-Stat) pathway via expression of an eGFP reporter gene under the control of an IFN-stimulated response element (ISRE) containing MxA promoter. The assay is classed as functional. Conditions: 30 µM. For orientation: In a reporter assay the amount or activity of a reporter protein is the signal.

In assay [7] the target is T4, Tyrosyl-tRNA synthetase, putative (Trypanosoma cruzi (strain CL Brener)) (UniProt Q4DSP6).
T4 sequence (whole entry): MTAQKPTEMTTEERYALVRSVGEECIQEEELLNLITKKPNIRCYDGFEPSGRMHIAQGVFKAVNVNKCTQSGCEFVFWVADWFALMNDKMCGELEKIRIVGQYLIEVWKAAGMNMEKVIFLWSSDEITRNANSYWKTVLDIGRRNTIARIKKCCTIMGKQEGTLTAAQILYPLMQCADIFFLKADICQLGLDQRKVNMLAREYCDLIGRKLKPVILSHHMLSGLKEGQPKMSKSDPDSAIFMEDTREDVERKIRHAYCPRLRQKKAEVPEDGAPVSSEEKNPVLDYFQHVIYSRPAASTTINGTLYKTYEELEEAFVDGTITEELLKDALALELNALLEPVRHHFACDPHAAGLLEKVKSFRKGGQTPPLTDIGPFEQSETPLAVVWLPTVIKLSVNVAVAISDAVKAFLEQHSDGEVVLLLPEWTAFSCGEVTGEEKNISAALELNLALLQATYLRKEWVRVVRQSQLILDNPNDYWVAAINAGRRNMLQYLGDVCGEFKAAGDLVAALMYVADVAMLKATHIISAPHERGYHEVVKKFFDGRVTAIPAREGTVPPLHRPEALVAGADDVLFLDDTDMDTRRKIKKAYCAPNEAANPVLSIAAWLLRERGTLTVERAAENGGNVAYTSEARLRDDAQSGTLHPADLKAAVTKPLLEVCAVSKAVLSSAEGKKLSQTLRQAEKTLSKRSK
Kind of assay: Trypanosoma cruzi tyrosyl tRNA synthetase (TcYRS) _High Tyrosine SOP. Also: in the data most compounds retested in dose-response had high values. The assay is classed as functional. The settings on record: 30 µM.

For assay [8], the target named is T4, Tyrosyl-tRNA synthetase, putative (Trypanosoma cruzi (strain CL Brener)). The assay is described as follows: Trypanosoma cruzi tyrosyl tRNA synthetase (TcYRS) SOP. The assay is classed as functional. The settings on record: 30 µM.
Assay [9] concerns the target Chromo domain-containing protein 1 (Saccharomyces cerevisiae (strain ATCC 204508 / S288c) (Baker's yeast)) (UniProt P32657). Kind of assay: ScCHD-1 Enzyme Inhibition Assay. Also: in the data most compounds retested in dose-response had high values. The assay is classed as functional. Conditions: 30 µM.

For part of these data: Measured potencies and affinities stand elsewhere.

Sequence of Chromo domain-containing protein 1 (Saccharomyces cerevisiae (strain ATCC 204508 / S288c) (Baker's yeast)) (P32657 whole entry, the tested form may be a part): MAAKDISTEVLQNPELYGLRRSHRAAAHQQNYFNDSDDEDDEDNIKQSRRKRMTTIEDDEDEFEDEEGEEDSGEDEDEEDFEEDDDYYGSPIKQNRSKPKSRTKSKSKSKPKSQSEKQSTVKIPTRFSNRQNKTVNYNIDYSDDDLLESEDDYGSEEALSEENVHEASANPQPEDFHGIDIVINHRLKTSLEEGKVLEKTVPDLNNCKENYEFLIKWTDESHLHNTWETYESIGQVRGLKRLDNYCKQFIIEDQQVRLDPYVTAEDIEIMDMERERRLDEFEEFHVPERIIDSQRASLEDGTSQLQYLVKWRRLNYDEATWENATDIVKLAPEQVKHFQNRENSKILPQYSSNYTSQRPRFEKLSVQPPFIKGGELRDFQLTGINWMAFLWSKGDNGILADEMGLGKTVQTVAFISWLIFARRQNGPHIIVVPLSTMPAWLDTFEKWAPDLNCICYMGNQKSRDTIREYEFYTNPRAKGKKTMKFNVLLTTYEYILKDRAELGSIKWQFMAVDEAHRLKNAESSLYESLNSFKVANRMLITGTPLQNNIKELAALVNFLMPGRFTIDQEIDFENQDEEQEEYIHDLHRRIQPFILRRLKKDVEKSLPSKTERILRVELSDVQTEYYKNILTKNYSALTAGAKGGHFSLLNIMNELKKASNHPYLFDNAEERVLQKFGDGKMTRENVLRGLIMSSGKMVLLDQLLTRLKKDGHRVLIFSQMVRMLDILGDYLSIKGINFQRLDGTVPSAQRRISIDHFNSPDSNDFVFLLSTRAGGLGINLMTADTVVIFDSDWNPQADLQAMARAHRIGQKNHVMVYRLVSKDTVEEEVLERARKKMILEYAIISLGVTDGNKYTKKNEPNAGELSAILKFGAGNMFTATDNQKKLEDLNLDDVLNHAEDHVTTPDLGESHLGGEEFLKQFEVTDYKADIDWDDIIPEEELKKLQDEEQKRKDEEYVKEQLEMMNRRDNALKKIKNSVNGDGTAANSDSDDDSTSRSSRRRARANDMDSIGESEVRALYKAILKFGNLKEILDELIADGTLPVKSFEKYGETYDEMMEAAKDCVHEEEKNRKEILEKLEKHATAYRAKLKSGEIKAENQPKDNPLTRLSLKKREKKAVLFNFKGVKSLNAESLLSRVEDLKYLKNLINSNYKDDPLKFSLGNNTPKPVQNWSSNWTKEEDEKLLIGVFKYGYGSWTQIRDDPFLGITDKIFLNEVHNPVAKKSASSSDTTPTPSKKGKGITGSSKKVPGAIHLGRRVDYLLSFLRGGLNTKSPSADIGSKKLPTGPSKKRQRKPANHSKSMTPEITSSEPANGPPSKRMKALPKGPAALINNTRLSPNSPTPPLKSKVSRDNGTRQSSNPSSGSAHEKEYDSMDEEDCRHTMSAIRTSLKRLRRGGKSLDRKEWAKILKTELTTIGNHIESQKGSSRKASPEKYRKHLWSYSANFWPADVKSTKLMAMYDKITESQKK

In the case of `CCn1c(C)nnc1CN(C)C1CCN(CCc2ccncc2)C1` (centres undefined), the Percent Effect in [1] was -2.2%; in assay [2], 20.8%; in [3], -0.899%; in assay [4], 1.88%; in the assay on Trypanosoma cruzi, 1.47%; in assay [5], -3.16%. The Percent Effect in assay [6] was 9.62%; in the assay listed under Homo sapiens it was 13.3%; in [7] it was 11.4%; in assay [8] it was 30.6%; in [9], -19.1%.
Regarding `Cc1ccc(NC2CCN(C(=O)COc3cccnc3)CC2)nn1`, the Percent Effect in assay [1] was -5.07%; in assay [2] it was 21.5%; in assay [3], -3.6%; in assay [4] it was -4.99%; with Trypanosoma cruzi, -0.923%; in [5] it was -1.94%. Moreover, the Percent Effect in assay [6] is 14.1%; in the assay listed under Homo sapiens, 12.9%; in assay [7], 4.17%; in assay [8], 15.2%; in [9], -15.5%.
For the compound `O=C(NCCc1nnc2n1CCC2)NC1(c2cccc(F)c2)CC1`, the Percent Effect is -3.06% in [1]; 15.8% in assay [2]; 4.44% in assay [3]; -2.57% in assay [4]; -3.6% in the assay on Trypanosoma cruzi; -3.55% in assay [5]. For the same compound, the Percent Effect in assay [6] was 14.1%; in the assay filed under Homo sapiens, 11%; in assay [7], 0%; in assay [8], 10.4%; in assay [9], -3.66%.
On to `COCC(=O)NCc1cccc(Br)c1`, for which the Percent Effect was -0.913% in assay [1]; 18.4% in assay [2]; -5.98% in [3]; -7.74% in [4]; 4.89% in the assay with Trypanosoma cruzi; 1.92% in assay [5]. Moreover, the Percent Effect was 11.4% in [6]; 13.3% in the assay filed under Homo sapiens; 4.41% in [7]; 19.5% in assay [8]; -12.7% in assay [9].
In the case of `CN(Cc1cscn1)C1CCCN(Cc2noc(C3CC3)n2)C1` (centres undefined), the Percent Effect in assay [1] is -0.734%; in assay [2], 23.7%; in [3], -5.57%; in assay [4], -10.6%; in the assay with Trypanosoma cruzi it was 2.33%; in assay [5], 0.36%. Besides, the Percent Effect in assay [6] was 12.9%; in the assay listed under Homo sapiens it was 0.628%; in [7], 7.39%; in [8], 28.4%; in assay [9], -12.5%.
As for `CNc1cc(C)nc(C2CN(Cc3cc[nH]n3)CCO2)c1` (centres undefined), the Percent Effect in assay [1] was -2.72%; in assay [2] it was 1.35%; in [3], 11.4%; in assay [4] it was -2.27%; with Trypanosoma cruzi, -7.51%; in assay [5], -6.26%. Besides, the Percent Effect in [6] was -0.156%; in the assay filed under Homo sapiens it was -17.5%; in [7], 0%; in [8] it was 3.9%; in assay [9] it was -10.1%.
As for `O=C1CC(c2ccc(F)c(F)c2)c2snc(C(=O)O)c2N1` (centres undefined), the Percent Effect was -0.493% in [1]; -6.67% in assay [2]; 4.23% in assay [3]; 3.7% in [4]; -2.36% with Trypanosoma cruzi; 0.176% in assay [5]. Moreover, the Percent Effect in [6] was 2.77%; in the assay listed under Homo sapiens it was -4.84%; in assay [7], 2.12%; in [8], -5.13%; in [9] it was -4.62%.
Turning to `O=C(c1ccc2c(c1)CCCC2)N1CCOCC1c1ncon1` (centres undefined), the Percent Effect is -2.2% in assay [1]; 5.41% in assay [2]; -9.67% in assay [3]; 7.55% in assay [4]; 2.17% in the assay on Trypanosoma cruzi; -5.61% in [5]. For the same compound, the Percent Effect in assay [6] was 9.37%; in the assay filed under Homo sapiens it was 5.93%; in assay [7], 3.45%; in [8], 13.6%; in assay [9] it was -8.29%.
In the case of `CC(C)Cc1noc(CN2CCN(C(=O)c3cccc(F)c3)CC2)n1`, the Percent Effect was -4.75% in [1]; -2.74% in assay [2]; 1.5% in assay [3]; 5.59% in assay [4]; 1.39% with Trypanosoma cruzi; 0% in assay [5]. The Percent Effect was determined as 1.97% in assay [6]; 0.357% in the assay listed under Homo sapiens; 4.17% in assay [7]; 1.24% in assay [8]; 6.05% in assay [9].
